{"source": "PubChem BioAssay (EPA / NIEHS)", "note": "The source made the active and inactive calls. The calls were made as follows: active = hit-call score of the fitted dose curve at least 0.9, where 1 is the maximum; inactive = score below 0.9.", "data": [{"read-out": "CYP2C8 (gene 1558)", "experiment": "LTEA_HepaRG_CYP2C8: Life Technologies and Expression Analysis (LTEA) Assay for CYP2C8 using HepaRG (AID 2283483)", "conditions": "mRNA level, 48 h; actives raise or lower the signal", "experimental": "LTEA_HepaRG is a cell based, multiplexed-readout assay that uses HepaRG, a human liver cell line, with measurements taken at 48 hours after chemical dosing on a 96-well plate.LTEA_HepaRG_CYP2C8 is one of 102 assay component(s) measured in the LTEA HepaRG cell culture assay. It is a marker of NR mediated metabolism.Data from the assay component LTEA_HepaRG_CYP2C8 was analyzed into 1 endpoint. This assay endpoint, LTEA_HepaRG_CYP2C8, was analyzed with bidirectional fitting relative to DMSO as the negative control and baseline of activity. Using a type of inducible reporter, measures of mRNA induction for gain or loss-of-signal activity can be used to understand regulation of transcription factor activity. To generalize the intended target to other relatable targets, this assay endpoint is annotated to the cyp intended target family, where the subfamily is xenobiotic metabolism.\nA total of 1060 chemcials from the ToxCast library were tested in eight-point concentration-response experiments. Cell culture and cytotoxicity assays were conducted at Thermo Fisher Scientific's Custom Services facility (Madison, WI). A single lot of human HepaRG cells (Thermo Fisher Scientific, Frederick, MD) was used for the cell culture experiments. 96-well format collagen type I coated plates of human HepaRG cells were prepared using established methods. Briefly, cryopreserved HepaRG cells were thawed, plated at a density of approximately 100,000 cells/well in HepaRG Thaw, Plate, and General Purpose media (HPRG770, Thermo Fisher Scientific), and incubated for 48 hours. 0.5% DMSO was selected as vehicle control to balance the requisite need of DMSO in HepaRG cultures to maintain differentiation (for example, baseline metabolism, proportions of hepatocytes vs. cholangiocytes), while enabling further hepatic receptor pathway activation (for example, PXR and CAR) in response to chemical exposure. 48 hours after plating, the culture medium was replaced with HepaRG Serum-Free Incudtion Media. Cells were exposed to each test chemical in duplicate and maintained in CO2 incubators for another 48 hours. Chemical plates were thawed to room temperature and 200x concentrations of treatment groups were prepared. 8-point conentration-reponse curves were made with the highest exposure at 100 uM, followed by half-log dilutions, all in 0.5% DMSO. Each test plate contained variouse controls, induction positive controls (1mM phenobarbital), cytotoxicity positive controls ([…] aflatoxin B1), vehicle controls (0.5% DMSO), and total lysis controls (0.5% DMSO). Cell morphology images were taken using an Essen IncuCyte FLR automated microscope, with six 96-well plates imaged in about 24 minutes. Images were captured and exported and JPEG files. Spent culture media was transfered to black-well plates for the LDH assay, and remaining media was sorted at -80 C for later use. Cells were treated with RLT buffer and frozen until shipped for gene expression analysis. Total RNA was isolated from the cell suspension in 75 uL of Buffer RLT (Qiagen, Germantown, MD 20874) by Quintiles/Expression Analysis (Durham, NC) using a custom isolation procedure. Total RNA from each plate well was transferred to a preamplification plate. Fluidigm's 96.96 Dynamic ArrayTM (Fluidigm, Amsterdam, the Netherlands) technology was used for gene expression analyses by quantitative reverse transcription polymerase chain reaction (qRT-PCR, performed by Quintiles/Expression Analysis, Durham, NC)89. Standard TaqManTM Assays (Applied Biosystems/ThermoFisher Scientific, Foster City, CA) were used to assess the expression of 93 genes selected based on their selectivity and sensitivity to important hepatic receptors known to be modulated by environmental chemicals; importance in human hepatocyte functionality; and hepatotoxicity. […]", "values": [{"smiles": "Nc1c(Cl)c(Cl)nc(C(=O)O)c1Cl", "outcome": "inactive"}, {"smiles": "CC(C)Nc1nc(Cl)nc(NC(C)C)n1", "outcome": "inactive"}, {"smiles": "CCN(CC)c1nc(C)cc(OP(=S)(OC)OC)n1", "outcome": "inactive"}, {"smiles": "Nc1cnn(-c2ccccc2)c(=O)c1Cl", "outcome": "inactive"}, {"smiles": "CCNP(=S)(OC)O/C(C)=C/C(=O)OC(C)C", "note": "(stereo not given)", "AC50": "12.9 µM (active)"}, {"smiles": "CC1(C)C(C(=O)OC(C#N)c2cccc(Oc3ccccc3)c2)C1(C)C", "note": "(stereo not given)", "outcome": "inactive"}, {"smiles": "CCSC(=O)N1CCCCCC1", "outcome": "inactive"}, {"smiles": "CC(C)C1(C)N=C(c2ncccc2C(=O)O)NC1=O", "note": "(stereo not given)", "outcome": "inactive"}, {"smiles": "CC(C)N1C(=O)c2ccccc2NS1(=O)=O", "outcome": "inactive"}, {"smiles": "CNC(=O)Oc1cccc2ccccc12", "outcome": "inactive"}, {"smiles": "C=CCOC(=O)C(C)(C)OC(=O)c1cc(-n2c(=O)cc(C(F)(F)F)n(C)c2=O)ccc1Cl", "outcome": "inactive"}, {"smiles": "CNC(=O)N(C)c1nnc(C(C)(C)C)s1", "outcome": "inactive"}, {"smiles": "N#Cc1c[nH]cc1-c1cccc2c1OC(F)(F)O2", "outcome": "inactive"}, {"smiles": "COCc1cnc(C2=NC(C)(C(C)C)C(=O)N2)c(C(=O)O)c1", "note": "(stereo not given)", "outcome": "inactive"}, {"smiles": "CCNC(=O)NC(=O)C(C#N)=NOC", "outcome": "inactive"}, {"smiles": "O=c1n(Cl)c(=O)n(Cl)c(=O)n1Cl", "outcome": "inactive"}, {"smiles": "CCC(C)n1c(=O)[nH]c(C)c(Br)c1=O", "note": "(stereo not given)", "AC50": "50 µM (active)"}, {"smiles": "CCCC(=NOCC)C1=C(O)CC(CC(C)SCC)CC1=O", "note": "(stereo not given)", "outcome": "inactive"}, {"smiles": "CC1(C)CCC(=Cc2ccc(Cl)cc2)C1(O)Cn1cncn1", "note": "(stereo not given)", "AC50": "12.6 µM (active)"}, {"smiles": "N#CN=C1SCCN1Cc1ccc(Cl)nc1", "outcome": "inactive"}, {"smiles": "CCOP(=O)(OCC)Oc1nc(Cl)c(Cl)cc1Cl", "AC50": "84.5 µM (active)"}, {"smiles": "CCOc1nc(C(Cl)(Cl)Cl)ns1", "AC50": "1.14 µM (active)"}, {"smiles": "CO/N=C(/C1=NOCCO1)c1ccccc1Oc1ncnc(Oc2ccccc2Cl)c1F", "AC50": "25.8 µM (active)"}, {"smiles": "Clc1nc(Cl)nc(Nc2ccccc2Cl)n1", "outcome": "inactive"}, {"smiles": "COC(=O)c1c(C(F)F)nc(C(F)(F)F)c(C2=NCCS2)c1CC(C)C", "AC50": "50 µM (active)"}, {"smiles": "CCOC(=O)C(C)OC(=O)c1cc(Oc2ccc(C(F)(F)F)cc2Cl)ccc1[N+](=O)[O-]", "note": "(stereo not given)", "AC50": "12.8 µM (active)"}, {"smiles": "CS(=O)(=O)c1ccc(C(=O)C2C(=O)CCCC2=O)c([N+](=O)[O-])c1", "outcome": "inactive"}, {"smiles": "CCOc1nc(F)cc2nc(S(=O)(=O)Nc3c(Cl)cccc3Cl)nn12", "outcome": "inactive"}, {"smiles": "COc1ccc(-c2ccccc2)cc1NNC(=O)OC(C)C", "outcome": "inactive"}, {"smiles": "COC(=O)N(C(=O)N1CO[C@@]2(C(=O)OC)Cc3cc(Cl)ccc3C2=N1)c1ccc(OC(F)(F)F)cc1", "outcome": "inactive"}, {"smiles": "O=C1C2CC=CCC2C(=O)N1SC(Cl)(Cl)Cl", "note": "(stereo not given)", "outcome": "inactive"}, {"smiles": "O=C(Nc1ccccc1-c1ccc(Cl)cc1)c1cccnc1Cl", "outcome": "inactive"}, {"smiles": "CCCN(CC)CC1COC2(CCC(C(C)(C)C)CC2)O1", "note": "(stereo not given)", "outcome": "inactive"}, {"smiles": "CC1(C)C(C=C(Cl)Cl)C1C(=O)OC(C#N)c1cccc(Oc2ccccc2)c1", "note": "(stereo not given)", "outcome": "inactive"}, {"smiles": "COP(=S)(OC)Oc1ccc([N+](=O)[O-])c(C)c1", "outcome": "inactive"}, {"smiles": "Cc1cc(C)nc(Nc2ccccc2)n1", "outcome": "inactive"}, {"smiles": "COP(=S)(OC)SCn1nnc2ccccc2c1=O", "outcome": "inactive"}, {"smiles": "CN=C=S", "outcome": "inactive"}, {"smiles": "Cc1nc(N(C)C)nc(OC(=O)N(C)C)c1C", "AC50": "9.92 µM (active)"}, {"smiles": "CC(C)Oc1cccc(NC(=O)c2ccccc2C(F)(F)F)c1", "AC50": "50 µM (active)"}]}]}
